From PubChem BioAssay AID2314 (National Center for Advancing Translational Sciences (NCATS), 2010)
In all, about 300,000 compounds went through this assay and about 37,000 (12%) were called active. The full list was thinned out, with actives kept by preference. A number with no mark means an inactive call. Rule as the data show it: active = max response mostly above about 13% (no sharp cut-off); inactive = mostly below about 14%.

Assay: Cycloheximide Counterscreen for Small Molecule Inhibitors of Shiga Toxin; also: read at 38.3 µM for the half of the compounds with a filed dose; 0% is about no effect
Conditions: cell reporter, cycloheximide protein synthesis inhibition counterscreen; active compounds read high

SMILES | max response
Cc1c(C)n(Cc2ccc(Cl)cc2)c2ccc(C(=O)NCCCN3CCOCC3)cc12 | -6.61%
COc1cccc(NS(=O)(=O)c2ccc(-c3coc(C)n3)cc2)c1 | 15.9%
COc1ccc(CC(=O)NC2CCSc3ccccc32)cc1OC (stereo not drawn) | 2.51%
CC1CC(C)CN(CCC(=O)Nc2ccc3c(c2)CCC3)C1 (stereo not drawn) | -6.42%
CCCOc1ccc(C2NC(=O)NC(c3ccccc3)=C2C(C)=O)cc1OCC (stereo not drawn) | -7.3%
Cc1nc(N2CCOCC2)c2c(C)c(C(=O)Nc3ccc(C(F)(F)F)cc3)sc2n1 | -1.52%
Cc1cccc(NC(=O)c2sc3nc(N4CCOCC4)c4c(c3c2N)CCCC4)c1 | 14.3% (active)
c1ccc(-c2nccc(-c3ccc(-n4cnc5ccccc54)cc3)n2)nc1 | -1.84%
CC1CCCCC1NC(=O)CO/N=C/c1ccc(OC(F)F)cc1 (stereo not drawn) | 1.26%
CCOC(=O)c1c(C)[nH]c2c1-c1ccccc1C(=O)C2=O | 12.4%
CCCCOc1ccc(C(=O)N/C(=C/C=C/c2ccccc2)C(=O)N2CCOCC2)cc1 | -4.3%
COc1ccc(-c2csc(NC(=O)COC(=O)Cc3ccc(Cl)cc3Cl)n2)cc1 | 45.1% (active)
O=C(CN1C(=O)c2ccccc2C1=O)NCc1ccc(C(=O)O)cc1 | -4.14%
CCN(C(=O)C1CCCN(c2nc(-c3ccc(OC)cc3)no2)C1)c1ccc(OC)cc1 (stereo not drawn) | -1.83%
CC(C)[C@H](NC(=O)N1CCn2c1nc1ccccc12)C(=O)NCCc1ccccc1 | 11.9%
O=C(CSc1nnc(-c2ccccc2)o1)N1CCOCC1 | -2.26%
CC(=O)N1c2ccc(S(=O)(=O)N3CCCC(C(=O)Nc4cccc(Cl)c4)C3)cc2CC1C (stereo not drawn) | -3.38%
CCCCNC(=O)CSc1nnc(-c2ccco2)n1C | 1.17%
COc1ccc(CN(C(=O)CSc2nnc(-c3ccc(OC)c(OC)c3)o2)c2ccc(F)cc2)cc1 | -0.972%
CCn1cc(C(=O)NCCO)c(=O)c2cc(F)c(N3CCN(C)CC3)cc21 | 1.78%
CC1CCCCC1NC(=O)CCS(=O)(=O)c1ccc2c(c1)NC(=O)CO2 (stereo not drawn) | -2.74%
CC(c1ccco1)N(C(=O)c1ccc(S(=O)(=O)N2CCCCC2)cc1)c1ccccn1 (stereo not drawn) | 15.1% (active)
CCNC(=O)N1c2ccccc2Sc2ccccc21 | -0.857%
O=C(NCCCn1ccnc1)/C(=C\c1ccccc1F)NC(=O)c1ccccc1 | -1.78%
O=C(COC(=O)c1ccc(O)cc1)Nc1nccs1 | 9.78% (active)
CCOC(=O)C(C)n1cnc2c(nnn2-c2ccc(F)cc2)c1=O (stereo not drawn) | 8.68% (active)

SMILES | max response
COc1cccc(N(CC(=O)NC2CCCC2)C(=O)Cn2nnc(-c3ccc(C)o3)n2)c1 | -3.92%
COc1ccc(C)cc1N(CC(=O)NC(C)c1ccccc1)S(C)(=O)=O (stereo not drawn) | 5.61%
N#Cc1c(-c2ccccc2)nc(SCc2cccc(C(F)(F)F)c2)[nH]c1=O | 4.14%
COc1cccc(NC(=O)CN(C)C(=O)c2ccccc2CCc2ccccc2)c1 | -2.98%
CN(C)/C=C/C(=O)c1ccccc1F | 5.51%
O=C(CCNS(=O)(=O)c1cccs1)N1CCN(c2ccc(F)cc2)CC1 | -5.58%
COc1ccc(NC(=O)c2cn(CCC#N)nc2-c2ccc([N+](=O)[O-])cc2)cc1 | -3.78%
CC(=O)n1c(C=Nc2ccccc2)c(O)c2ccccc21 | 33.7% (active)
COc1ccc([N+](=O)[O-])cc1N(CC(O)CN(CC(C)C)CC(C)C)S(=O)(=O)c1ccc(C)cc1 (stereo not drawn) | 9.04%
O=S1(=O)C=C(SCCN2CCCC2)c2ccccc21 | 4.83%
O=C(Nc1cccc(NC(=O)c2cccc(F)c2)c1)c1ccccc1 | 9.34%
COc1ccc(Cl)cc1NC(=O)CN(C)C(=O)CNC(=O)C12CC3CC(CC(C3)C1)C2 | 6.85%
CC(CN1CCOCC1)OC(=O)c1ccc(C(C)(C)C)cc1 (stereo not drawn) | 16.4% (active)
O=C(c1cc2sccc2n1Cc1ccc(F)cc1)N1CCc2ccccc21 | 16.9% (active)
CC(C)=C1SC(N2CCN(c3cccc(C)c3)CC2)=NC1=O | -1.33%
O=C1CSC(c2cccc(F)c2)N1c1ccc(O)cc1 (stereo not drawn) | -1.44%
COc1ccc(/C=N/NS(=O)(=O)c2ccc(NC(C)=O)cc2)cc1 | -2.62%
CCc1ccc(C(=O)NC(=S)Nc2ccccc2N2CCOCC2)cc1 | 12.1%
C[C@H](NC(=O)[C@@H]1Cc2ccccc2CN1C(=O)OC(C)(C)C)C(=O)NC1CCCC1 | 0.878%
COc1cc(OC)cc(C(=O)NCCCn2ccnc2)c1 | -2.01%
Cc1noc(C)c1CCC(=O)N1CCCC(CO)(Cc2ccccc2)C1 (stereo not drawn) | 30.9% (active)
N#Cc1cccc(Nc2c3c(nc4ccccc24)CCCC3)c1 | -8.08%
Cc1ccccc1CSc1nnc(-c2cccnc2)n1N | 16.2%
CCOc1cc(N2CCOCC2)c(OCC)cc1NC(=O)c1cc(C)nc2ccccc12 | -1.57%
CCC(C(=O)Nc1ccc2c(c1)OCCO2)c1ccccc1 (stereo not drawn) | 19.2% (active)
O=[N+]([O-])c1ccc2c(c1)Nc1nc3ccccc3nc1N2 | 22.7% (active)

SMILES | max response
Cc1nc(-c2ccccc2)sc1-c1nc(-c2ccccc2)ncc1S(=O)(=O)c1ccccc1 | 1.01%
Cc1ccc(Nc2c(F)c(F)c(F)c(F)c2C(=O)O)c(C)c1 | -3.03%
Cn1c(N)c(C(=O)COC(=O)/C=C/c2ccc(OC(F)F)cc2)c(=O)n(C)c1=O | 9.63%
O=C(C1CCN(S(=O)(=O)c2cccs2)CC1)N1CCCCCC1 | 10%
COc1cc(-c2noc(C3CCCN(S(=O)(=O)c4cccc(Cl)c4)C3)n2)cc(OC)c1OC (stereo not drawn) | -4.41%
COC(=O)CCCC1=CC2=C(c3ccccc3)C(=O)C(C)(OC(=O)C3CCCC3)C(=O)C2=CN1c1ccc(OC)cc1 (stereo not drawn) | -2.86%
C=CCN(c1ccc(C(N)=O)cc1)S(C)(=O)=O | -1.24%
Cn1c(CNC(=O)C(C)(C)C)nc2ccccc21 | -0.534%
COc1ccc(NC(=O)CCS(=O)(=O)c2cc3c(cc2Cl)NC(=O)CO3)cc1OC | -10.6%
CCCC(C)C(=O)NCc1ccncc1 (stereo not drawn) | -3.47%
C/C(=N\Nc1ncc(Cl)cc1Cl)c1cccs1 | 45.9% (active)
COc1ccccc1/C=N/N1CCN(Cc2ccccc2Cl)CC1 | 1.31%
COc1cc2c(cc1OC)C(C(=O)Nc1cc(C)c(OC)c(C)c1)CC(=O)N2 (stereo not drawn) | -2.52%
O=C(Nc1cccc(Cl)c1Cl)c1ccccc1NC(=O)C1CC=CCC1C(=O)O (stereo not drawn) | 26.8% (active)
Cc1ccc(Cn2c(=N)c(S(=O)(=O)c3ccc(C)cc3)cc3c(=O)n4ccccc4nc32)cc1 | -2.4%
N#Cc1cccc(CN2CCC(=O)N([C@H](CO)c3ccccc3)CC2)c1 | -0.681%
CCNC(=O)CCc1nc(-c2ccc(C)cc2)no1 | 18.6% (active)
O=C1NC(=O)C(c2ccc(Cl)cc2)N1 (stereo not drawn) | -2.12%
Cc1ccc(-c2cc(N)on2)cc1 | 21% (active)
CC1CCN(C(=O)c2ccc3c(=O)n4c(nc3c2)CCCCC4)CC1 | 14.9%
CCCCc1nn(-c2ccccc2C(F)(F)F)c(=O)n1Cc1ccc(-c2ccccc2S(=O)(=O)NC(=O)c2sccc2C)cc1 | -3.92%
CCOc1ccc(CCNC(=O)Nc2ccccc2)cc1OCC | 6.01%
O=S(=O)(Nc1ccccc1Br)c1cccs1 | -5.92%
Cc1cccc(NS(=O)(=O)c2ccc(C)c(C(N)=O)c2)c1 | -1.67%
Cc1cc(NC(=O)CCC2COc3ccccc3O2)no1 (stereo not drawn) | 14.1% (active)
O=C(Nc1ccc2nc3n(c(=O)c2c1)CCCCC3)c1ccccc1Cl | 23% (active)

SMILES | max response
Cc1cc(C(=O)NCCc2ccc(Cl)cc2)n(-c2ccccc2)n1 | -0.868%
CNC(=O)NCCN1CCCC1=O | -5.85%
Cc1c(C(=O)N(C)CCc2cnn(C)c2)oc2c(F)cccc12 | -2.99%
CCOc1ccc(CC(=O)NC2CCN(Cc3ccccc3)CC2)cc1 | 4.32%
O=C(O)c1cccc(N2C(=O)Nc3ccccc3N2O)c1 | 24.6% (active)
C/C(=N\NC(=O)c1cccnc1)c1ccc(-n2ccnc2)cc1 | -1.63%
NC(=S)N/N=C/c1coc2cc(Cl)ccc2c1=O | -4.85%
CCOc1ccc(N(CC(=O)NCC2CCCO2)S(=O)(=O)c2ccc(C)cc2)cc1 (stereo not drawn) | 0.744%
O=C(Cn1cnc2cc([N+](=O)[O-])ccc2c1=O)NC(=O)NCc1ccccc1 | 5.35%
COCCCn1c2nc3ccccc3nc2c2c(=O)n(Cc3ccc(Cl)cc3)c(C)nc21 | 1.89%
CN(C(=O)CN1C(=O)S/C(=C\c2ccccc2F)C1=O)C1CCS(=O)(=O)C1 (stereo not drawn) | 0.582%
C/C(=C/c1ccccc1)C(=O)N1CCN(c2ccccc2)CC1 | 20%
CC(C)Nc1ccc(-n2nc3ccccc3[n+]2[O-])cc1 | 25.2% (active)
O=C(Cc1cccs1)Nc1ccc([N+](=O)[O-])cc1 | -1.6%
COc1ccc(-c2[nH]ncc2CN(C)Cc2c(C)n[nH]c2C)c(OC)c1 | -6.81%
FC(F)(F)c1ccc(CN2C[C@@H]3C(c4ccccc4)C4(c5ccccc5)CC3(C4)[C@H]2c2ccccc2)cc1 (stereo partly drawn) | -2.46%
COc1cc(SC)ccc1C(=O)N(Cc1ccccc1)c1ccccc1 | -0.326%
Cc1ccccc1-c1ccc(C(=O)O)s1 | 27.3%
CC(C)(C)SCCSC1=CC(=O)CC(c2ccccc2)C1 (stereo not drawn) | 48.7% (active)
O=C1N(Cc2ccc3c(c2)OCO3)c2ccccc2C1(O)c1c[nH]c2ccccc12 (stereo not drawn) | -2.27%
CC1=C(C(=O)Nc2ccccc2)C(c2cccs2)C(C#N)=C(SCC#N)N1 (stereo not drawn) | -2.44%
CSc1cccc(NC(=O)C2CCCN2S(=O)(=O)c2ccc3c(c2)CCC(=O)N3)c1 (stereo not drawn) | 25.7% (active)
COC(=O)COc1cccc2c(=O)n(CC(=O)NCc3ccccc3)ccc12 | -1.91%
COc1cc(NC(=O)NCC2CCN(Cc3ccc(C)cc3)CC2)cc(OC)c1OC | -2.97%
C/C=C/C(=O)OCc1csc(CC(=O)Nc2ccccc2C)n1 | 7.73%
